Screen size: about 63,000 compounds; about 1,100 (1.7%) were called active. Many of the other results were omitted from the sample, so actives are more common in it than they were. Potency and affinity values are given separately. Unmarked numbers belong to inactive results.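 Rule for the calls: active = compounds whose percent cytotoxicity in the single-dose primary screen, scaled between solvent and toxic-drug controls, exceeds 50; inactive = the rest.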
Assay: cytotoxicity in KRAS-transformed pancreatic duct cells, primary screen, cell-based, fluorescence, HTS (AID 431);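 note: 0% = DMSO solvent wells and 100% = doxorubicin-treated wells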
Details: HPDE-C7K KRASV12 cells, Alamar Blue viability, 48 h; at 10 µM; active compounds read high

Row | Structure (SMILES) | cytotoxicity
1 | COc1ccc(C(=O)Oc2ccc(C(C)=O)cc2)c(OC)c1 | 3.6%
2 | FC(F)Oc1cccc2cccnc12 | 3.1%
3 | O=C(Cn1cnc2c(nnn2Cc2ccc(Cl)cc2)c1=O)NCC1CCCO1 (configuration not stated) | -3.4%
4 | Cc1nc(NCC2CCCO2)c2oc3ccccc3c2n1 (configuration not stated) | 6.5%
5 | O=C(NCCCNC(=O)c1ccccn1)c1ccccn1 | 9.7%
6 | N#CC1=C(N)SC(N)=C(C#N)C1CCC1CCCCC1 | 35.2%
7 | Cc1nnc(NC(=O)c2ccc(S(=O)(=O)N3CCCCCC3)cc2)o1 | 6.5%
8 | Cc1nc(SCC(=O)Nc2ccc(C)c(F)c2)c2oc3ccccc3c2n1 | 24.5%
9 | COc1nc(Nc2cccc(C(F)(F)F)c2)nc(OC)n1 | 4.6%
10 | c1ccc(-c2cc(-c3nc(-c4ccccn4)no3)c3ccccc3n2)cc1 | 60.7% (active)
11 | CCCCOC(=O)c1ccc(NC(=O)c2cnccn2)cc1 | 10.3%
12 | O=C(N1CCOCC1)N1CCN(S(=O)(=O)N2CCOCC2)CC1 | -4.2%
13 | O=C1CNC(=O)/C1=C\N1CCCCC1 | -3.5%
14 | Nc1nc2nonc2nc1N1CCCCC1 | -2.7%
15 | C=CCn1c(SCC(=O)NC(=O)NCc2ccco2)nc2sc(CC)cc2c1=O | 63.4% (active)
16 | CCOC(=O)C(NC(=O)c1ccccc1)=C1CCCCC1 | -19.2%
17 | C=CCn1c(SCC(=O)NCc2ccco2)nc2sc3c(c2c1=O)CCCCC3 | 6%
18 | CCC(CC)C(=O)Nc1cccc(C(=O)NCc2ccco2)c1 | -2.1%
19 | O=C(CCCn1c(=S)[nH]c2cc3c(cc2c1=O)OCO3)N1CCN(c2ccccc2)CC1 | -7.8%
20 | CCOC(=O)c1c(C)n(C)c2cc(Br)c(C(=O)OC)cc12 | 5.9%
21 | Cc1cccc(N2CCN(C(=O)C3CCCN(S(=O)(=O)c4cccc5cccnc45)C3)CC2)c1C (configuration not stated) | 24.5%
22 | OC(CN1CCN(c2cccc(C(F)(F)F)c2)CC1)c1c[nH]c2ccccc12 (configuration not stated) | 30.5%
23 | CN(C)c1ccc(C2CC(=O)NC3=C2C(=O)CC(C)(C)C3)cc1 (configuration not stated) | -6.4%
24 | COc1ccccc1N(CC(=O)N1CCCCCC1)S(C)(=O)=O | -11.5%
25 | O=C(CSc1nc2ccccc2c(=O)n1C1CC1)NCc1ccccc1 | 3.5%

Row | Structure (SMILES) | cytotoxicity
26 | CCc1ccccc1S(=O)(=O)Cc1ccc(C(=O)NCC2CCCO2)o1 (configuration not stated) | -0.8%
27 | O=C(NC1CCN(C(=O)N2c3ccccc3Sc3ccccc32)CC1)c1ccco1 | -3.7%
28 | COC(=O)C(C)NC(=O)C(C)NC(=O)OCc1ccccc1 (configuration not stated) | 8%
29 | CCOC(=O)C1=C(N)Oc2cc(C)oc(=O)c2C1c1cccnc1 (configuration not stated) | 4.4%
30 | CC(=O)O[C@]1(C(C)=O)CC[C@H]2[C@@H]3C[C@H](C)C4=CC(=O)CC[C@]4(C)[C@H]3CC[C@@]21C | 3.4%
31 | CCCSCCCNC(=O)Cn1cc2c(n1)CCC(C)C2 (configuration not stated) | 4.6%
32 | CCOC(=O)c1[nH]c2ccc(F)cc2c1NC(=O)CN1CCc2cc(OC)c(OC)cc2C1 | -3.4%
33 | COc1ccc(-c2nnc(SCc3ccccc3)n2N)cc1 | -12.1%
34 | COc1ccccc1-c1nnc(NC(=O)c2ccc(S(=O)(=O)N(C)C)cc2)o1 | -3.2%
35 | COc1cccc(C(=O)N(Cc2cc3cc(C)ccc3[nH]c2=O)CC2CCCO2)c1 (configuration not stated) | -14.2%
36 | CCOC(=O)N1CCC(NC(=O)Cn2cccc2C(=O)c2ccccc2)CC1 | -6.2%
37 | O=C(NCc1ccco1)N1c2ccccc2Sc2ccccc21 | 7.5%
38 | CCN(CC)CCNc1nc(-c2ccco2)c2c(c1C#N)CC(C)(C)OC2 | -15.7%
39 | CCCc1nnc(NC(=O)c2c(O)c3cccc4c3n(c2=O)CC4)s1 | 43.6%
40 | CCOC(=O)Cn1nnnc1C(CC)N(Cc1cccs1)Cc1cc2cc(C)ccc2[nH]c1=O (configuration not stated) | -3.3%
41 | COCCn1nnnc1C(c1ccc(OC)cc1OC)N1CCN(c2ccccc2)CC1 (configuration not stated) | 11.2%
42 | Cc1ccc2c(c1)NC(=O)C(CC(=O)NCCCN1CCCC1=O)O2 (configuration not stated) | -1%
43 | Cc1noc(C)c1COC(=O)c1ccc2c(c1)OCCO2 | 4.7%
44 | CCOC(=O)c1c(NC(=O)CSc2nnc(CNc3ccc(F)cc3)o2)sc(C)c1C | -12.6%
45 | Oc1ccc(CNc2ccc(F)cc2)c2cccnc12 | 53.3% (active)
46 | C=CC(=C)CC(NC)c1ccccc1 (configuration not stated) | 8.2%
47 | Clc1ccc(-n2cnnn2)cc1 | -0.1%
48 | O=C(/C=C/c1ccccc1)c1ccccc1 | 56.5% (active)
49 | CC(=O)c1cc2c(cc1NC(=O)CSc1nnc(C)s1)OCO2 | 11.3%
50 | O=C(CCN1CCN(CCC(=O)c2ccccc2)CC1)c1ccccc1 | -9.4%

Row | Structure (SMILES) | cytotoxicity
51 | Cc1ccc(CNc2nc3c([nH]2)c(=O)n(C)c(=O)n3C)cc1 | -19.3%
52 | CCCCN(CC)S(=O)(=O)N1CCC(C(=O)NCc2ccc(F)cc2)CC1 | -8.2%
53 | CCCCOc1cc(C)nc(NCc2ccccc2)n1 | -11.6%
54 | COc1ccc(CCNC(=O)C2CCN(C(=O)N(C)C)CC2)cc1OC | -12.4%
55 | Oc1ccc2ccccc2c1C=NC12CN3CCN(CN(C3)C1)C2 | 0.4%
56 | CCCN1Cc2cccc(C(=O)Nc3cc(OC)cc(OC)c3)c2C1=O | 16.6%
57 | CC1CCc2nn(CC(=O)NCCN3CCOCC3)cc2C1 (configuration not stated) | -3.4%
58 | N#Cc1c(NC(=O)Cn2c(=O)oc3ccccc32)oc(-c2ccccc2)c1-c1ccccc1 | 52% (active)
59 | CCc1ccc2c(COn3nnc4ccc(S(=O)(=O)N(C)C)cc43)cc(=O)oc2c1 | 62% (active)
60 | COc1ccc(N/C=C2\CCOC2=O)cc1 | 43.6%
61 | O=C(CSc1ncn(-c2ccccc2)n1)Nc1nc2ccccc2s1 | -3.6%
62 | CCN(CC)c1ccc2cc(-c3nc4ccccc4n3C)c(=O)oc2c1 | 53.3% (active)
63 | CC1CC(C)CN(S(=O)(=O)c2ccc3c(c2)oc(=O)n3CC(=O)N2CCOCC2)C1 (configuration not stated) | 2.5%
64 | CCN(CCCNC(=O)c1[nH]c(C)c(C(C)=O)c1C)c1ccccc1 | 11.4%
65 | O=C(OCc1nc2ccccc2s1)c1cccc(S(=O)(=O)N2CCOCC2)c1 | 4.7%
66 | O=C(CCN1C(=O)COc2ccccc21)NCCN1CCN(c2ccccc2F)CC1 | 2%
67 | COc1cccc(-c2nnc(NC(=O)c3cccc(F)c3)o2)c1 | 44.6%
68 | COc1ccc(S(=O)(=O)N(C)CC(=O)N2CCC(C)CC2)cc1Cl | 9.5%
69 | CC(C)OC(=O)CSc1nnc(-c2ccc(Cl)cc2Cl)n1N | -9.9%
70 | Cc1ccc(-c2nnn(CC(=O)Nc3ccc(S(=O)(=O)N4CCC(C)CC4)cc3)n2)cc1 | -2.5%
71 | O=S(=O)(Nc1ccc(-c2nc3ccccc3o2)cc1)c1ccccc1 | 52% (active)
72 | CCOC(=O)c1[nH]c(C)c(C(=O)N2CCc3ccccc32)c1C | 57.6% (active)
73 | Cc1ccc(Cn2c(-n3nc(C)cc3C)nc3c2c(=O)[nH]c(=O)n3C)cc1 | 5%
74 | COC(=O)COc1ccc(S(=O)(=O)NCCC2=CCCCC2)cc1C | -19.8%
75 | CCCCNc1ncnc2c1cnn2-c1ccc(Cl)cc1 | 28.5%

Row | Structure (SMILES) | cytotoxicity
76 | Cc1cccc(NC(=O)Nc2ccc(C#N)cc2)n1 | 12.8%
77 | COc1cc(C2CC(=O)c3cnc(N4CCN(Cc5ccccc5)CC4)nc3C2)cc(OC)c1OC (configuration not stated) | 50.1% (active)
78 | Cn1c(NCC(O)c2ccccc2)nc2c1c(=O)n(Cc1ccc(Cl)c(Cl)c1)c(=O)n2C (configuration not stated) | 64.7% (active)
79 | COC(=O)C1=C(C)OC(N)=C(C#N)C1C1CCCCC1 (configuration not stated) | -11.1%
80 | CO[C@H]1C[C@@H]2CC[C@@H](C)[C@@](O)(O2)C(=O)C(=O)N2CCCC[C@H]2C(=O)O[C@H]([C@H](C)C[C@@H]2CC[C@@H](O)[C@H](OC)C2)CC(=O)[C@H](C)C=C(C)[C@@H](O)[C@@H](OC)C(=O)[C@H](C)C[C@H](C)C=CC=CC=C1C | 91% (active)
81 | Cc1ccc(S(=O)(=O)N(C)CCCC(=O)NCc2ccc3c(c2)OCO3)cc1 | -7.5%
82 | COCCCNc1nc2c(c(=O)[nH]c(=O)n2C)n1CCCc1ccccc1 | -3.8%
83 | Cc1csc(NC(=O)C(Cc2ccccc2)n2cccc2)n1 (configuration not stated) | 15%
84 | COC(=O)c1cc2ccsc2n1Cc1nc(-c2ccc(OC)cc2)oc1C | 11.1%
85 | COc1cc(C2C(C(C)=O)=C(O)C(=O)N2CCc2ccc(OC)c(OC)c2)ccc1O (configuration not stated) | 1.7%
86 | Cc1ccc(Cl)c(Nc2ccccc2C(=O)O)c1Cl | 67.9% (active)
87 | CCOC(=O)c1[nH]c2ccc(C)cc2c1N=CN(CC)CC | 4.8%
88 | CCCC(c1nnnn1C(C)(C)CC)N(Cc1ccco1)Cc1cc2ccc(OC)cc2[nH]c1=O (configuration not stated) | 55.7% (active)
89 | Cc1ccc2nc(NC3=NCN(Cc4cccnc4)CN3)nc(C)c2c1 | 5.9%
90 | CCOC(=O)N1CCN(C2=CC(=O)OC23CCCCC3)CC1 | 3.3%
91 | C=C(C)COc1ccc(-c2nc(N)nc(C)c2Oc2ccccc2OC)c(O)c1 | 1.4%
92 | CCOC(=O)C1=CN(C)C=C(C(=O)OCC)C1c1ccsc1 | 6.2%
93 | N#Cc1nc(-c2ccc(OCc3ccc(Cl)cc3)cc2)oc1N1CCOCC1 | -19.7%
94 | COc1ccccc1NC(=O)c1ccc(-c2ccccc2F)o1 | -9%
95 | CC(=O)OCC1OC(n2ccc(=O)[nH]c2=O)C(O)C1O (configuration not stated) | 0.8%
96 | Cc1cc(C)nc(SCc2nnc(SCc3ccccc3Cl)o2)n1 | -16.5%
97 | CC(C)c1c(O)nc(SCc2ccccc2)[nH]c1=O | -18%
